PLK1 PBD inh: qHTS for Inhibitors of PLK1-PDB (polo-like kinase 1 - polo-box domain): Primary Screen | Serine/threonine-protein kinase PLK1 (Homo sapiens), P53350 | Plk1 PBD binding of FITC phosphopeptide, fluorescence polarization | Potency, µM, without a hit: max response, negative = inhibition, most hits filed as inhibitors | 360,000 compounds, 2.8% hits | AID 720504, 2013; also: series mostly up to about 57 µM; % is scaled to controls: 0 for no effect and ±100 for the full control effect; nearly all actives have a fitted effect of over 65% in size
Target sequence (P53350 whole entry, looked up, the tested form may be a part): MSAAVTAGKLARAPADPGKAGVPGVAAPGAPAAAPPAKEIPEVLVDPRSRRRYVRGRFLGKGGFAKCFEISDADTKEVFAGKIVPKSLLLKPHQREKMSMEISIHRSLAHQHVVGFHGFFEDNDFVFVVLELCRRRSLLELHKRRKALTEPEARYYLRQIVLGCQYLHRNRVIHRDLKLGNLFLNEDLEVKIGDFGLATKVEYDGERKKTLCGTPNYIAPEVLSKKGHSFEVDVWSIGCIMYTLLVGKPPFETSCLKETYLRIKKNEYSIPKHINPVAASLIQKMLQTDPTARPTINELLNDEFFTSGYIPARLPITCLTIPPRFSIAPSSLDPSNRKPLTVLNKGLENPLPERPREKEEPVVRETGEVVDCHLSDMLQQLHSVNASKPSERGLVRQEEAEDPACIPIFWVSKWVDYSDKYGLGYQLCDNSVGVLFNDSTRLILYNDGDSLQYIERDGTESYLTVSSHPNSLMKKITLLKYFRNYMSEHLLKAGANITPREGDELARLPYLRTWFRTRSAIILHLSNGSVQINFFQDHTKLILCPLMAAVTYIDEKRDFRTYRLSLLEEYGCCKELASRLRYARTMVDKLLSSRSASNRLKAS
HP1b binding inh: HTS for Inhibitors of HP1-beta Chromodomain Interactions with Methylated Histone Tails. Chromobox protein homolog 1 (Homo sapiens), P83916. AlphaScreen HP1-beta / biotin-H3K9me3 peptide binding. Potency, µM (highest dose often 114 µM), without a hit: at the highest dose activity change, negative = inhibition, hits mostly inhibitors. 390,000 compounds, 0.56% hits. AID 540317, 2011; also: nearly all actives have a fitted effect of over 70% in size
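AlphaScreen: HP1-beta (50 nM) preformed 30 min with biotin-H3(1-18)K9me3 peptide (50 nM) in PBS pH 7.4, 0.01% Tween-20. Compound added for 30 min at RT, then streptavidin donor/nickel chelate acceptor beads (10 ug/mL) for 30 min.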
BAZ2B block: qHTS Assay for Inhibitors of BAZ2B; Bromodomain adjacent to zinc finger domain protein 2B (Homo sapiens), Q9UIF8; AlphaScreen BAZ2B-H3K14Ac peptide displacement; Potency, µM (top dose mostly 114 µM), for the others: at the top dose activity change, negative = inhibition, actives largely listed as inhibitors; 360,000 compounds, 4.4% hits; also: % is scaled to controls: 0 for no effect and ±100 for the full control effect; nearly all actives have a fitted effect of over 60% in size
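BAZ2B (50 nM) with biotin-H3(5-23)K14Ac peptide (50 nM) in PBS pH 7.4, 0.01% Tween-20, preformed 30 min, then compound 30 min at room temperature; top concentration 110uM. AlphaScreen streptavidin donor/nickel chelate acceptor beads (10 ug/mL final), 20 min dark, signal read.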
VDR inhibitor: Inhibitors of the vitamin D receptor (VDR): qHTS | VDR-SRC2-3 peptide fluorescence polarization, 2 h | Potency, µM, without a hit: max response, negative = inhibition, actives largely listed as inhibitors | 400,000 compounds, 0.93% hits | AID 504847, 2011; also: % is scaled to controls: 0 for no effect and ±100 for the full control effect
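Signal is fluorescence polarization, reporting how far test compounds block the interaction of VDR with the SRC2-3 coregulator peptide after a 2 h room-temperature incubation.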
G9a inh: qHTS Assay for Inhibitors of Histone Lysine Methyltransferase G9a; Histone-lysine N-methyltransferase EHMT2 (Homo sapiens), Q96KQ7; Potency, µM (top dose mostly 102 µM), inactives show top-dose activity, negative = inhibition, usual class: inhibitors; G9a H3K9 monomethylation, AlphaScreen, 2 h; 350,000 compounds, 8.8% hits; also: % is scaled to controls: 0 for no effect and ±100 for the full control effect; nearly all actives have a fitted effect of over 75% in size
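AlphaScreen read-out: biotin-H3K9 peptide (500 nM) methylation by 20 nM enzyme with 20 uM SAM, 2 h at room temperature after 15 min compound preincubation; anti-monomethyl H3K9 antibody plus donor/acceptor beads, 10 min dark.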
JMJD2A Tudor: qHTS Assay for Inhibitors of JMJD2A-Tudor Domain. 390,000 compounds, 4.4% hits. Lysine-specific demethylase 4A (Homo sapiens), O75164. Potency, µM (doses to about 114 µM), without a hit: top-dose activity change, negative = inhibition, hits mostly inhibitors. AlphaScreen JMJD2A-Tudor / H3K4me3 peptide binding; also: % is scaled to controls: 0 for no effect and ±100 for the full control effect; nearly all actives have a fitted effect of over 50% in size
VDR confirm: qHTS for Inhibitors of the vitamin D receptor (VDR): Hit Validation in Primary Screen. shares compounds with VDR inhibitor. VDR-coactivator inhibition assay, qHTS confirmation. Potency, µM, hits mostly inhibitors. 840 compounds, 89% hits. AID 602199, 2012
VDR FP: qHTS for Inhibitors of the vitamin D receptor (VDR): Hit Validation using a Fluorescein Assay; shares compounds with VDR inhibitor; VDR-coactivator binding, fluorescein fluorescence polarization; Potency, µM (series often up to 57.1 µM), without a hit: at the top dose activity change, negative = inhibition, most hits filed as inhibitors; 840 compounds, 48% hits; AID 602200, 2012
VDR bla reporter: qHTS for Inhibitors of the vitamin D receptor (VDR): Hit Validation using a Beta-Lactamase Assay | Potency, µM (doses to about 46.1 µM), without a hit: at the highest dose activity change, negative = inhibition, actives largely listed as inhibitors | shares compounds with VDR inhibitor | VDR beta-lactamase reporter cells, FRET ratio; cells co-treated with VDR agonist LG190178 | 840 compounds, 23% hits; also: % is scaled to controls: 0 for no effect and ±100 for the full control effect
VDR viability: qHTS for Inhibitors of the vitamin D receptor (VDR): Hit Validation using a Cytotoxicity Assay. 840 compounds, 18% hits. shares compounds with VDR inhibitor. cytotoxicity counter-screen, cell viability, qHTS. AID 602204, 2012. Potency, µM (highest dose often 48.3 µM), inactives show top-dose activity change, negative = cytotoxicity, usual class: cytotoxic;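 also: plate controls were DMSO for no effect and high-concentration cycloheximide for full effect; nearly all actives have a fitted effect of over 75% in size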
TbPYK confirm: qHTS of Trypanosoma Brucei Inhibitors: Confirmatory Assay for Cherry-picked Compounds; recombinant TbPYK, Kinase-Glo ATP luminescence; shares compounds with PLK1 PBD inh; AID 720569, 2013; 890 compounds, 67% hits; Potency, µM (series often up to 76.9 µM), for inactives: at the top dose activity change, negative = inhibition, actives largely listed as inhibitors; also: % is scaled to controls: 0 for no effect and ±100 for the full control effect; nearly all actives have a fitted effect of over 70% in size
TbPYK ADP-Glo: qHTS of Trypanosoma Brucei Inhibitors: Orthogonal Assay for Cherry-picked Compounds; shares compounds with PLK1 PBD inh; recombinant TbPYK, ADP-Glo luminescence, 60 min; Potency, µM (top dose mostly 76.9 µM), inactives show top-dose activity change, negative = inhibition, most hits filed as inhibitors; 890 compounds, 62% hits; AID 720584, 2013; also: % is scaled to controls: 0 for no effect and ±100 for the full control effect; nearly all actives have a fitted effect of over 75% in size
* marks the source's active call; other numbers are inactive results; ? = inconclusive; / = not tested or not shown; [ ] = dose if it differs, or a comment. Shown are actives, neighbours in structure and some others; about 11% of the full set was active somewhere. Calls follow the shape of the dose curve; as a rule, active = well fitted curve in the direction sought with a large enough effect; inconclusive = small, poorly fitted or top-dose-only effect, or another doubt; inactive = no such curve, though single readings can be large; an effect the other way counts as inactive or inconclusive. Potency is read from the fitted curve at half-maximal effect.

SMILES	PLK1 PBD inh	HP1b binding inh	BAZ2B block	VDR inhibitor	G9a inh	JMJD2A Tudor	VDR confirm	VDR FP	VDR bla reporter	VDR viability	TbPYK confirm	TbPYK ADP-Glo
CCN1C[C@@]2(COC)CC[C@H](O)[C@@]34[C@@H]2C[C@@H]([C@@H]13)[C@]1(O)C[C@@H](OC)C2C[C@H]4[C@H]1[C@H]2OC(C)=O	/	/	/	1.6%	25.6%[21.5 µM]	/	/	/	/	/	/	/
Cc1ccc2c(c1)NP(=S)(Oc1ccccc1)N2 (centres undefined)	?	-16.6%	/	-12.1%	/	-24.7%	/	/	/	/	/	/
CN1C(=O)NC(=O)/C(=C/c2ccc([N+](=O)[O-])s2)C1=O	2.67µM*	?	50.1µM*	44.7µM*	7.08µM*	?	8.44*	?	10.5%	?	5.01µM*	11.2µM*
COC(=O)COc1ccc(/C=C2\C(=O)NC(=S)N(c3ccc(C)cc3)C2=O)cc1OC	8.44µM*	16.8%	-30.5%	25.1µM*	11.2µM*	?	6.7*	?	14.8%	25.7%	?	?
O=C(O)c1ccccc1-c1ccc(C=C2C(=O)N(c3ccccc3)C(=S)N(c3ccccc3)C2=O)o1	2.67µM*	-17.3%	70.8µM*	15.8µM*	17.9%[0.501 µM]	50.1µM*	3.77*	?	24.4%	3.9%	31.6µM*	39.8µM*
CC(C)Nc1ccc(Nc2ccccc2)cc1	?	44.7µM*	28.2µM*	39.8µM*	1.58µM*	50.1µM*	?	7.08µM*	?	?	5.01µM*	15.8µM*
O=C(N[C@@H]1CN2CCC1CC2)c1cc(Cl)cc2[nH]cnc12	/	/	/	12.7%	/	/	/	/	/	/	/	/
Cc1cccc(N2C(=O)NC(=O)/C(=C\c3ccc4c(c3)CCCN4Cc3ccccc3)C2=O)c1	?	14.5%	?	?	?	-23.7%	/	/	/	/	/	/
C[C@H](NC(=O)[C@@H](N)Cc1ccc(O)cc1)C(=O)NCC(=O)N(C)[C@@H](Cc1ccccc1)C(=O)N[C@H](CO)CCS(C)=O (some centres undefined)	/	/	/	-1.4%	20.7%[59 µM]	/	/	/	/	/	/	/
